Measurements as given in PubChem BioAssay AID1347430 (National Center for Advancing Translational Sciences (NCATS), 2020).
Screen size: about 91,000 compounds; about 130 (0.14%) were called active. About 3% were inconclusive and are not listed. Calls come from the whole dose curve; as a rule, active = well fitted inhibition curve with a large enough effect; inconclusive = small, poorly fitted or top-dose-only effect; inactive = flat fitted curve, though single readings scatter. The entries come from a sample that favours actives as a whole. Where a call stands in place of a potency, no number is given.

system: Uracil-DNA glycosylase; test: Primary qHTS assay for inhibitors of Activation Induced Cytidine Deaminase (AID): UDG Counterscreen signal; conditions: FRET deamination/UDG coupled assay, UDG read, 4 h; series mostly up to 115 µM; note: nearly all actives have a fitted effect of over 65% in size
Text: Assay Provider (PI) Patricia Gearhart Ph.D.
National Institute on Aging
National Institute of Health (NIH), Bethesda, MD
Assay Provider (PI) Rahul Kohli Ph.D.
Perelman School of Medicine
University of Pennsylvania, Philadelphia, PA
Activation-Induced Deaminase (AID) is a cytosine deaminase which converts cytosine into uracil within stretches of ssDNA. The presence of uracil in DNA initiates a cascade of mutagenic DNA repair to introduce point mutations and DNA double strand breaks. Specific targeting of AID to the immunoglobulin heavy chain loci (Igh) promotes mutagenesis in the antibody variable region for somatic hypermutation (SHM) or switch regions leading to class switch recombination (CSR). However, AID also plays a role in accumulating unnecessary mutations across the genome. Mis-targeting of AID results in the initiation of tumor development and leads to greater drug resistance among cancer cells when continually expressed. To identify an AID inhibitor, a small molecule library will be screened in collaboration with NCATS core facility at NIH. To confirm biological function, inhibitors will be examined in an in vitro murine B-cell activation assay and subsequent secondary validation screens. Top molecules will be further screened to identify inhibitory efficacy against a wild type primary splenocytes assay. Using these approaches, we hope to identify a small molecule with great efficacy and low toxicity for use as a molecular probe to further characterize AID's intricacies, or even as a therapeutic.
A FRET based analysis of cytosine deamination, was developed to identify potential inhibitors of AID catalytic activity. This screen has two signal output, Read 1 evaluates the AID inhibition response. The second readout (Read 2) evaluates UDG response and is uses as a counterscreen to exclude false positive inhibitors. Inhibition in AID and inactivity in the UDG signal is the desired outcome for this assay.
SEQUENCE No. (e.g., 1, 2, 3, etc.); […] (e.g., Cells, Incubation, Reagent, etc.); VALUE; DESCRIPTION
1a; Reagent; 3 uL; [4/3x] 1 uM AID/2.67 U/mL UDG
1b; Reagent; 3 uL; 2 U/mL UDG
1c; Reagent; 3 uL; 1 uM AID
2a; Compound; 46 nL; Follow-up plates (0.64 uM - 10 mM)
2b; Control; 46 nL; ATA ([…] - 10 mM)
3; Time; 10 min; incubation at room temperature
5; Time; 4 hr; incubation at room temperature
6; Reagent; 4 uL; [2x] 250 mM NaOH
7; Time; 15 sec; centrifuge at 1000 rpm
8; Time; 30 min; incubation at room temperature
9a; Detection; fluorescence (Read 1: AID); EnVision (PerkinElmer) plate reader, 540 excitation and 590 emission filters
9b; Detection; fluorescence (Read 2: UDG); EnVision (PerkinElmer) plate reader, 560 excitation and 665 emission filters
NOTES (numbers refer to sequence above)
1a; Reagents were dispensed in a medium-binding black solid-bottom Greiner plates (789176F) using a BioRptr liquid dispenser. Dispense 3 uL of [4/3x] 1 uM AID (provided by Kohli lab) and [4/3x] 2 U/mL UDG (NEB M0280L) into columns 1, 2, 5 to 48.
1b; Dispense 3 uL of [4/3x] 2 U/mL UDG into column 3.
1c; Dispense 3 uL of [4/3x] 1 uM AID into column 4.
2a; Compound (7-points [uM] (0.64; 3.2; 16; 80; 400; 2,000; 10,000; 20,000) double pin-transferred (Dip Factor = 2) using the Kalypsys (Wako USA) pintool equipped with a 1536 pinhead for a final concentration range of 7.32 nM - 114 uM.
2b; 10 mM Aurintricarboxylic Acid (Sigma A1895) (ATA, 8-point, n = 2, 1:2.5 dilution in column 2) double pin-transferred (Dip Factor = 2) using the Kalypsys (Wako USA) pintool equipped with a 1536 pinhead for a [final] range of 186 nM - 114 uM.
3; Room temperature incubation.
4; Dispense 1 uL of substrate mixture from the Kohli lab [4x] […] DJC20 and [4x] 250 nM DJC23 into columns 1 to 48 .
5; Room temperature incubation.
6; Dispense 4 uL of substrate mixture [2x] 250 mM NaOH into columns 1 to 48.
7; Centrifugation step to remove bubbles.
8; Room temperature incubation
9a; Fluorescence signal (column label AID) was read using the EnVision plate reader. […]
Potency is the fitted concentration of half-maximal effect.

SMILES	Potency
COCC(=O)N(Cc1cccs1)C1CC1	inactive
CCOc1ccc(-c2csc(-c3ccc(Cl)cc3)n2)cc1	inactive
CNC(=S)NNC(=O)c1cccc(C)c1	inactive
CN(Cc1ccccc1)c1ncnc2onc(-c3ccc(F)cc3)c12	inactive
CCOC(=O)c1cc(-c2ccc(S(=O)(=O)N3CCN(c4cc(Cl)ccc4C)CC3)s2)on1	inactive
COCC(C)n1c(COc2ccccc2F)nnc1SCC(C)C (stereo not given)	inactive
Cc1[nH]c2ccccc2c1/C=N/c1sc2c(c1C#N)CCC(C)C2 (stereo not given)	inactive
COc1ccccc1Oc1c(C)oc2cc(OC(=O)c3ccc4c(c3)OCO4)ccc2c1=O	inactive
COc1ccc(NC(NC(=O)C(C)C)C(Cl)(Cl)Cl)cc1 (stereo not given)	inactive
O=C(CCc1c[nH]c2ccccc12)N1CC=C(c2ccccc2)CC1	inactive
CC1CCN(C(=O)CSc2nnc(-c3ccco3)n2N)CC1	inactive
O=C(OCC(=O)c1cccs1)c1cccc(O)c1	inactive
Cc1ccc(C)c(OCc2ccc(-c3nc(C#N)c(NC(C)C)o3)o2)c1	70.8 µM (active)
Cc1ccc(C(=O)NC(C)C)c(Cl)c1	inactive
CCN(CC)C(=O)CNC(=O)c1cc2ccccc2c(OC)n1	inactive
O=C(CCn1ccc2ccccc21)N1CCN(S(=O)(=O)c2ccccc2)CC1	inactive
FC(F)(F)c1cccc(Oc2ncnc3sc(-c4ccccc4)cc23)c1	inactive
CC(=O)Nc1ccc(NC(=O)Nc2ccccc2Cl)cc1	inactive
O=C(O)c1ccc(Nc2nc(-c3ccc4ccccc4c3)cs2)cc1O	inactive
O=C(NCc1coc(-c2cccs2)n1)c1cccc(C(F)(F)F)c1	inactive

SMILES	Potency
Cc1cccc(N(CCC(N)=O)C(=O)c2ccc(C#N)cc2)c1	inactive
C/C(=N/Nc1ccnc2cc(Cl)ccc12)c1cccc(N)c1	inactive
CC(=O)N(Cc1ccc2[nH]ccc2c1)C1CC1	inactive
N#Cc1ccc(CNc2cc(Cl)ccc2Cl)cc1	inactive
O=C1/C(=C/c2cccc(Br)c2)CCc2ccccc21	inactive
CSc1ccc(Cl)c(C(=O)Nc2ccc(F)c(F)c2)c1	inactive
CC(C)(C)C(=O)NCCCC(=O)NCc1cccnc1	inactive
CCc1nn2c(=O)cc(CN3CCCCC3C)nc2s1 (stereo not given)	inactive
CCN1CCC(CNC(=O)c2cc(C)nc3cc(F)ccc23)CC1	inactive
Nc1ccc(C(=O)O)cn1	inactive
CCc1ccccc1N(C)C(=O)C1CCCN(c2ncnc3onc(-c4ccc(F)cc4)c23)C1 (stereo not given)	inactive
CC(C)(C(=O)Nc1ccc(F)c(NC(=O)C2CC2)c1)c1ccccc1	inactive
OC(COCc1ccccc1F)Cn1nnc(-c2cccnc2)n1 (stereo not given)	inactive
COc1cc(Br)cc2cc(-c3nc(-c4nonc4N)no3)c(=O)oc12	inactive
COc1ccc(COC(=O)C2CCN(S(=O)(=O)c3c(Cl)cccc3Cl)CC2)cc1F	inactive
COc1ccccc1Cc1nc2ccccc2nc1SCC(=O)N1CCCc2ccccc21	89.1 µM (active)
O=C(CCc1ncc(-c2ccc(F)cc2)o1)NCc1ccc(OC(F)F)cc1	inactive
COc1cccc(NC(=O)C2(C#N)CCCC2)c1	inactive
Fc1cccc(CSc2nnc(-c3ccccc3F)n2C2CC2)c1	inactive
CC(C)(C)C(=O)NCC(=O)O	inactive

SMILES	Potency
O=S(=O)(CCN1CCN(c2cnccn2)CC1)c1ccccc1	inactive
O=S(=O)(Cc1nnnn1-c1ccccc1)c1ccccc1	inactive
COc1ccc(N(CC(=O)N2CCN(C)CC2)S(=O)(=O)c2ccccc2)cc1Cl	inactive
CNc1c(NC(=O)Nc2ccccc2F)c(=O)oc2ccccc12	inactive
COCCNC(=O)CS(=O)Cc1nc(-c2ccc(C)cc2)oc1C (stereo not given)	inactive
Cc1c(-c2ccccc2)[o+]c2ccccc2c1C#Cc1ccccc1	inactive
O=C(CCc1cccs1)NCC1CC1	inactive
CC(C)CNC(=O)CSc1nnc(COc2ccccc2Cl)o1	inactive
CCCC(=O)Nc1ccccc1N1CCN(Cc2nc3ccccc3n2C)CC1	inactive
O=C(CSc1ncnc2ccccc12)Nc1ccc(Cl)c(C(F)(F)F)c1	inactive
N#Cc1cccc(C(=O)NC(c2ccccc2)c2cccs2)c1 (stereo not given)	inactive
Cc1cc(C)c2c(c1)/C(=N/Nc1nc3ccccc3[nH]1)CCC2	inactive
COc1ccc(C(=O)Oc2ccc(Cl)cc2C)c(OC)c1	inactive
CCCn1nc(C(=O)OCC(N)=O)c2ccccc2c1=O	inactive
CCC(CC)C(=O)Nc1cccc(F)c1	inactive
COc1ccc(-c2nc3ccccc3o2)cc1NC(=O)c1ccc(Cl)cc1	inactive
NS(=O)(=O)c1ccc(CCNc2ncnc3c2cnn3-c2ccccc2Cl)cc1	inactive
O=C(CCC1CCCC1)NCCc1cccnc1	inactive
Cc1ccccc1OCc1ccc(-c2nc(C#N)c(N3CCCCC3)o2)o1	inactive
N#Cc1cccnc1NCCC12CC3CC(CC(C3)C1)C2	inactive
